# Results taken from PubChem BioAssay (NCI).
# About 83,000 compounds went through this panel and 20% of them were active in at least one assay; those are over-represented in the sample as a whole.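 The test compound was applied at a single concentration to cells in 96-well plates for 48 hours, and percent growth was recorded.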 Activity calls are given as the source filed them. Rule for the calls: active = growth percent below 10; inactive = the rest.
# Test system: HL-60(TB) leukemia
# Test: NCI-60 one-dose screen, 48 h (100 = growth as untreated, 0 = no growth, -100 = all killed)
# Conditions: 10 µM unless noted
row,Structure (SMILES),growth
1,O=C(Nc1ccccc1Cl)Oc1ccc2ccccc2c1,72.3% (inactive)
2,O=C(Nc1ccc(CN2CCOCC2)cc1)c1[nH]ncc1Nc1ncnc2sccc12,-22% (active)
3,O=C(CCl)Oc1ccc(-c2ccccc2)c(Br)c1,105% (inactive)
4,CC1=CCC(OC(=O)C(C)(O)CCC(O)(C(=O)OC2(C)C=CC(O)(C(C)C)CC2)C(C)C)(C(C)C)CC1 (stereo not given),110% (inactive)
5,NC(C(=O)O)C(O)c1ccc(OCc2ccccc2)c(OCc2ccccc2)c1 (stereo not given),105% (inactive)
6,CCN1C(=O)N(CC)C2Nn3c(s/c(=C4\C(=O)N(C(C)C)c5ccccc54)c3=O)=NC21 (stereo not given),6.28% (active)
7,COc1ccc2c(c1)C(C)Cc1c(Cl)ncnc1N2C (stereo not given),-0.632% (active)
8,COc1ccc(Cl)cc1Nc1nc(C(F)(F)F)ccc1C(=O)N/N=C/c1cccnc1,21.8% (inactive)
9,COc1ccc(C(=S)N2CCN(c3ccccc3Cl)CC2)cc1OC,118% (inactive)
10,O=[N+]([O-])c1cccc(-c2nc(-c3ccc(Cl)cc3Cl)cn2-c2ccccc2)c1,35.3% (inactive)
11,COc1ccc2c(c1)oc1c(C)c3c(c(C)c12)C(=O)N(Nc1ccccc1)C3=O,107% (inactive)
12,c1ccc(CCNc2c3ccccc3nc3ccccc23)cc1,41.3% (inactive)
13,COc1ccc(C(=O)c2sc3nc(-c4cccs4)ccc3c2N)cc1OC,23.3% (inactive)
14,COc1cc(C2=NN(C(C)=O)C(c3cccc(Nc4ccnc5cc(C(F)(F)F)ccc45)c3)C2)cc(OC)c1OC (stereo not given),10.6% (inactive)
15,CC(=O)O[C@H]1C[C@@]2(C)[C@@H](C[C@@H](O)[C@H]3[C@@]4(C)CC[C@H](N5CCCC5)[C@@H](C)[C@@H]4CC[C@@]32C)/C1=C(\CCC=C(C)C)C(=O)O,-74.3% (active)
